Screens: PubChem BioAssay, National Center for Advancing Translational Sciences (NCATS)
MCF10A rereplic: DNA re-replication induction in MCF 10a cells; MCF 10A DNA re-replication, Hoechst nuclear intensity, 48 h; Potency, µM (doses to about 46.1 µM), actives largely listed as activators; 2.9% of 350,000 active; AID 624296; also: nearly all actives have a fitted effect of over 50% in size
KB-3-1 tox: KB-3-1 parental cell cytotoxicity; Potency, µM (highest dose often 46.1 µM), hits mostly cytotoxic; KB-3-1 viability, CellTiter-Glo ATP luminescence, 72 h; 1.4% of 400,000 active; also: nearly all actives have a fitted effect of over 60% in size
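KB-3-1 parental drug-naive adenocarcinoma cells in DMEM/10% FBS, incubated 72 h at 37 C with pin-transferred compounds across a concentration series. Viability by CellTiter-Glo luminescence; concentration-response curves fitted after normalization.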
HT1080NT lethal: kills 2HG-producing HT-1080-NT fibrosarcoma cells | HT-1080-NT fibrosarcoma viability, CellTiter-Glo ATP luminescence, 48 h | Potency, µM (titrated, usually from 46.1 µM), most hits filed as cytotoxic | 1.6% of 360,000 active;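 also: NT is the 2HG producing partner of a matched IDH1 knockdown line; nearly all actives have a fitted effect of over 55% in size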
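Viability by CellTiter-Glo luminescence after 48 h compound exposure at 37C of HT-1080-NT cells (750/well, RPMI, 5% FBS). % activity scaled between DMSO wells and medium-only wells, then curve-fitted and categorized by curve class.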
HT1080 IDH1KD tx: HT-1080 IDH1 knockdown cell toxicity (counter line) | Potency, µM (series often up to 46.1 µM), usual class: cytotoxic | 2% of 360,000 active | HT-1080 IDH1 knockdown viability, ATP luminescence, 48 h
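% activity derives from luminescence (CellTiter-Glo), normalised to DMSO and no-cell wells. HT-1080-IDH1KD cells, 750/well, had 48 h compound exposure at 37 °C.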
SW480 rerep: DNA re-replication induction in SW480 cells. SW480 DNA re-replication, Hoechst DNA content imaging, 48 h. Potency, µM (series often up to 46.1 µM), actives largely listed as activators. 1.8% of 340,000 active; also: nearly all actives have a fitted effect of over 55% in size
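First, 250 cells per well were seeded. Next, compound or vehicle (23 nL) was pinned in, plates sat 48 hr at 37 C. Finally Hoechst was added for 40 min before fluorescence scanning.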
KB-V1 MDR tox: kills drug-selected multidrug resistant KB-V1 cells; KB-V1 MDR cells viability, CellTiter-Glo, 72 h; Potency, µM (doses to about 46.1 µM), actives largely listed as cytotoxic; 3.4% of 400,000 active; AID 1347076; also: nearly all actives have a fitted effect of over 60% in size
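Following 72 h at 37 degrees C with compound, KB-V1 cell viability was read by CellTiter-Glo luminescence, medium being phenol-red-free DMEM plus 10% FBS; concentration-response parameters came from normalized, curve-fitted qHTS data.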
Large screens that a line does not name were inactive. A selection: hits, their analogues and other compounds. The true share with any hit is near 7.9%. Calls follow the shape of the dose curve; as a rule, active = well fitted curve in the direction sought with a large enough effect; inconclusive = small, poorly fitted or top-dose-only effect, or another doubt; inactive = no such curve, though single readings can be large; an effect the other way counts as inactive or inconclusive.

Cc1c(Cl)cccc1NC(=O)COC(=O)c1c2c(nc3ccccc13)CCN(Cc1ccccc1)C2	MCF10A rereplic inconclusive, KB-3-1 tox inconclusive, HT1080NT lethal inconclusive, HT1080 IDH1KD tx inconclusive, SW480 rerep inconclusive, KB-V1 MDR tox 2.1µM
Cc1ccnc(NS(=O)(=O)c2ccc(NC(=O)c3ccc(N4C(=O)CCC4=O)cc3)cc2)n1	none (no result: SW480 rerep)
COc1ccc(NC(=O)c2ccc3ccccc3c2)cc1NS(=O)(=O)c1ccc(F)cc1	KB-V1 MDR tox 20.6µM
CC(=O)Oc1ccc(C2=NN(c3ccccc3)C(c3ccccc3)C2)cc1 (stereo not given)	MCF10A rereplic 5.8µM, KB-3-1 tox inconclusive, HT1080NT lethal 16µM, HT1080 IDH1KD tx inconclusive, SW480 rerep 18µM, KB-V1 MDR tox inconclusive
COc1ccc(NC(=O)c2nc(C)c(C3(C)CC(c4ccccc4)=NO3)s2)cc1 (stereo not given)	MCF10A rereplic 3.7µM, KB-3-1 tox 4.6µM, HT1080NT lethal inconclusive, HT1080 IDH1KD tx inconclusive, SW480 rerep 4.6µM, KB-V1 MDR tox inconclusive
Cc1nc2ncnn2c(N2CCN(C(c3ccccc3)c3ccccc3)CC2)c1C	MCF10A rereplic inconclusive, HT1080 IDH1KD tx inconclusive, KB-V1 MDR tox 23µM
Cc1cc(N2CCN(c3ccccc3)CC2)nc(-n2nc(C)cc2C)n1	MCF10A rereplic inconclusive, HT1080NT lethal 0.71µM, HT1080 IDH1KD tx 1.1µM, SW480 rerep inconclusive, KB-V1 MDR tox 2.6µM
COc1cc2c(cc1NC(=O)C(C)Oc1ccccc1)oc1ccccc12 (stereo not given)	none (no result: MCF10A rereplic, HT1080NT lethal, HT1080 IDH1KD tx, SW480 rerep)
Cc1cc(C)c(C)c(S(=O)(=O)NCC(=O)Nc2ccc(F)cc2)c1C	KB-3-1 tox inconclusive, HT1080NT lethal inconclusive, HT1080 IDH1KD tx inconclusive
Cc1ccc(Nc2nc(N)nc(CSCCO)n2)cc1	none
Cc1cccc(NC(=O)c2cc([N+](=O)[O-])ccc2NC2CCCCC2)c1	KB-V1 MDR tox 13µM
CCN1CCN(C(=O)C2CCN(Cc3cc(Cl)ccc3O)CC2)CC1	MCF10A rereplic 11.6µM, HT1080NT lethal inconclusive
CN1C/C(=C/c2ccncc2)C(=O)/C(=C/c2ccncc2)C1	MCF10A rereplic inconclusive, SW480 rerep 23µM
O=C(NNc1ccc(C(F)(F)F)cc1[N+](=O)[O-])c1ccc(NS(=O)(=O)c2ccc(F)cc2)cc1	HT1080NT lethal inconclusive, HT1080 IDH1KD tx 21µM
Cc1cc2cc(CCNC(=O)C(=O)c3c[nH]c4ccccc34)c(=O)[nH]c2cc1C	MCF10A rereplic inconclusive, HT1080NT lethal inconclusive, HT1080 IDH1KD tx 13µM, KB-V1 MDR tox inconclusive
O=C(CN(Cc1ccccc1)S(=O)(=O)c1ccccc1)N/N=C/c1ccc2c(c1)OCO2	HT1080NT lethal inconclusive, HT1080 IDH1KD tx inconclusive
O=C(c1ccccc1)N1CCN(c2ccccc2F)CC1	none
CCOC(=O)c1ccccc1NC(=O)C1CC(=O)N(C(C)(C)C)C1 (stereo not given)	MCF10A rereplic 1µM
CCOCCCn1c(=N)c(C(=O)NCc2ccc3c(c2)OCO3)cc2c(=O)n3cccc(C)c3nc21	MCF10A rereplic inconclusive, KB-3-1 tox 6.5µM, HT1080 IDH1KD tx inconclusive, SW480 rerep inconclusive
BrC(=C\c1ccccc1)/C=N/N1CCN(Cc2ccccc2)CC1	KB-3-1 tox inconclusive
Cc1cc(C)cc(NC(=S)/N=C(\N)Nc2nc(C)c3ccccc3n2)c1	KB-3-1 tox inconclusive, SW480 rerep inconclusive, KB-V1 MDR tox 18.4µM
Cc1cc(=O)oc2cc(NC(=O)c3cc(F)ccc3F)ccc12	KB-V1 MDR tox inconclusive
C[C@@H]1CC2[C@@H]3CC[C@H]4CC(=O)CC[C@]4(C)C3=CC[C@]2(C)[C@@]1(O)C(=O)CO (stereo not given in full)	none
CCOC(=O)c1cc(C#N)c(Oc2ccc(F)cc2)nc1-c1ccccc1	KB-V1 MDR tox 9.2µM
Cc1cccc(C)c1NC(=O)COC(=O)CN1C(=O)C2CCCCC2C1=O (stereo not given)	none
COc1ccc(N/C(N)=N/c2nc(C)cc(C)n2)cc1	none (no result: MCF10A rereplic, SW480 rerep)
Cc1ccc(C)c(NC(=O)COC(=O)Cc2ccsc2)c1	none
